Experimental data: PubChem BioAssay (NCI)
Compounds without any hit were thinned out: in the full panel of roughly 83,000, 20% have a hit.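 Values shown are percent growth following 48 h exposure of cells in 96-well plates to a single concentration of compound; below 10 was considered active.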 Values without a mark were called inactive. Active and inactive are the calls of the source.

What follows are molecules tested on RXF 393 renal (assay: NCI-60 one-dose screen, 48 h (100 = growth as untreated, 0 = no growth, -100 = all killed)). Conditions: 10 µM.

SMILES	growth
Cc1ccc(-n2nnc3c(sc4ccccc43)c2=O)cc1	59.9%
Nc1ccn([C@@H]2O[C@H](COP(=O)(O)O[C@@H]3C[C@H](n4cc(F)c(=O)[nH]c4=O)O[C@@H]3COP(=O)(O)O[C@@H]3C[C@H](n4cc(F)c(=O)[nH]c4=O)O[C@@H]3COP(=O)(O)O[C@@H]3C[C@H](n4cc(F)c(=O)[nH]c4=O)O[C@@H]3COP(=O)(O)O[C@@H]3C[C@H](n4cc(F)c(=O)[nH]c4=O)O[C@@H]3COP(=O)(O)O[C@@H]3C[C@H](n4cc(F)c(=O)[nH]c4=O)O[C@@H]3COP(=O)(O)O[C@@H]3C[C@H](n4cc(F)c(=O)[nH]c4=O)O[C@@H]3COP(=O)(O)O[C@@H]3C[C@H](n4cc(F)c(=O)[nH]c4=O)O[C@@H]3COP(=O)(O)O[C@@H]3C[C@H](n4cc(F)c(=O)[nH]c4=O)O[C@@H]3COP(=O)(O)O[C@@H]3C[C@H](n4cc(F)c(=O)[nH]c4=O)O[C@@H]3COP(=O)(O)O[C@@H]3C[C@H](n4cc(F)c(=O)[nH]c4=O)O[C@@H]3COP(=O)(O)OCCOCCOCCOCCOCCOCCO)[C@H](O)C2O)c(=O)n1 (stereo not given in full)	63.9%
COc1ccc(-c2nnc(COc3ccc(NC(=O)Nc4cccc(C(F)(F)F)c4)cc3F)o2)cc1	86.6%
Fc1ccc(Nc2ccnc(N3CCN(c4ccnc5cc(Cl)ccc45)CC3)n2)cc1	66.7%
CCOC(=O)c1cc(-c2ccccc2)nc(N)n1	93.7%
CC1(CO)CCCC12OCCO2 (stereo not given)	100%
CCc1c(C)[nH]c(=O)c(C(N)=O)c1C#N	108%
CCOc1ccc2c(c1)CC[C@@H]1[C@@H]2CC[C@]2(C)[C@@H](O)[C@@H](O)C[C@@H]12	95.9%
COc1ccc(OC)c([N+](=O)[O-])c1C=O	80.6%
CCOC(=O)Nc1ccc2c(c1)C(=O)N(CC)c1ccccc1O2	-4.5% (active)
Cc1ccc(C)c2c1sc1nc3n[nH]c(N)c3c(=N)n12	112%
c1ccc(CC(NCCNC(Cc2ccccc2)c2ccccc2)c2ccccc2)cc1 (stereo not given)	-8.13% (active)
Cc1ccc2nc(-c3ccc(OCC(=O)N=Nc4c(O)[nH]c5ccccc45)cc3)[nH]c2c1	102%
COc1ccc2c(=O)cc(C(Cl)(Cl)Cl)oc2c1	-72.1% (active)
c1ccc(OCCC[P+](c2ccccc2)(c2ccccc2)c2ccccc2)cc1	31.6%
COc1cc(CSc2nc3ccc(C)cc3c(=O)n2Cc2ccccc2)cc(OC)c1OC	-16.9% (active)
C[N+]1=C(/C=C/c2ccc(I)cc2)C(C)(C)c2ccccc21	70.7%
COc1ccccc1S(=O)(=O)Nc1ccc2c(c1)CN(C)C(=O)N2	73.3%
CCC(O)c1ccc(Br)cc1NC(=O)c1cccc(Cl)c1 (stereo not given)	16.3%
CCCCn1c(=O)[nH]c(N)c(C(c2ccc(Cl)cc2)c2c(N)[nH]c(=O)n(CCCC)c2=O)c1=O	18.7%
COc1ccc(C(=O)/C=C/c2cc(-c3ccc4c(c3)OCO4)n[nH]2)cc1OC	38.6%
COc1ccc2oc(=O)cc(C(c3ccc[nH]3)c3ccc[nH]3)c2c1	-31.3% (active)

What follows are molecules tested on SF-268 CNS in the same assay as above. Conditions: 10 µM.

SMILES	growth
CCCCCCCCCCCC(=O)NCCCN(C)C	96.2%
Nc1ccc(C2=CC(c3ccc(Cl)cc3)N3C=CSC3=N2)cc1 (stereo not given)	-41.9% (active)
CC(=O)n1nc(C(=O)OC(C)(C)C)c2cc(F)c(F)cc21	101%
COC(=O)c1c(C)nc(Nc2nc3ccccc3s2)nc1-c1ccc(Cl)cc1Cl	101%
O=C(O)CCCCSCCCCC(=O)O	107%
COc1cc(-c2nc3ccc(C)cc3[nH]2)ccc1OCC(=O)N=Nc1c(O)[nH]c2ccccc12	-35.6% (active)
CC1=CSC2=NC(c3ccc(Cl)c(Cl)c3)=CC(c3ccc(Cl)cc3)N12 (stereo not given)	14.7%
COc1ccc(Nc2ccnc(N3CCN(c4ccnc5cc(Cl)ccc45)CC3)n2)cc1	30.3%
Cn1cnc([N+](=O)[O-])c1/C=C1\Oc2ccc(Cl)cc2C1=O	86.5%
CCOC(=O)Cn1nnc(-c2ccc(OCc3ccccc3F)cc2)n1	82.8%
COc1ccc(/C(CS(=O)(=O)c2ccccc2)=N\O)cc1	115%
COc1ccc(S(=O)(=O)Nc2cc(/C=C\c3cc(OC)c(OC)c(OC)c3)ccc2OC)cc1	9.24% (active)
COc1ccc2nc(C)cc(Nc3ccc(Cl)cc3)c2c1	103%
COc1cc(-c2nc3ccc(C)cc3[nH]2)ccc1OCc1nnc(-c2ccc(CC(C)C)cc2)o1	105%
Cc1noc(C)c1-c1ccc2nc(NC(=O)[C@H]3CCN(C#N)C3)cn2c1	91.3%
COc1ccc(COC(=O)CC(C)C)cc1	93%
Cc1ccc(-n2nnc3c(sc4ccccc43)c2=O)cc1	39.8%
Nc1ccn([C@@H]2O[C@H](COP(=O)(O)O[C@@H]3C[C@H](n4cc(F)c(=O)[nH]c4=O)O[C@@H]3COP(=O)(O)O[C@@H]3C[C@H](n4cc(F)c(=O)[nH]c4=O)O[C@@H]3COP(=O)(O)O[C@@H]3C[C@H](n4cc(F)c(=O)[nH]c4=O)O[C@@H]3COP(=O)(O)O[C@@H]3C[C@H](n4cc(F)c(=O)[nH]c4=O)O[C@@H]3COP(=O)(O)O[C@@H]3C[C@H](n4cc(F)c(=O)[nH]c4=O)O[C@@H]3COP(=O)(O)O[C@@H]3C[C@H](n4cc(F)c(=O)[nH]c4=O)O[C@@H]3COP(=O)(O)O[C@@H]3C[C@H](n4cc(F)c(=O)[nH]c4=O)O[C@@H]3COP(=O)(O)O[C@@H]3C[C@H](n4cc(F)c(=O)[nH]c4=O)O[C@@H]3COP(=O)(O)O[C@@H]3C[C@H](n4cc(F)c(=O)[nH]c4=O)O[C@@H]3COP(=O)(O)O[C@@H]3C[C@H](n4cc(F)c(=O)[nH]c4=O)O[C@@H]3COP(=O)(O)OCCOCCOCCOCCOCCOCCO)[C@H](O)C2O)c(=O)n1 (stereo not given in full)	36.8%
COc1ccc(-c2nnc(COc3ccc(NC(=O)Nc4cccc(C(F)(F)F)c4)cc3F)o2)cc1	75.1%

SMILES	growth
Fc1ccc(Nc2ccnc(N3CCN(c4ccnc5cc(Cl)ccc45)CC3)n2)cc1	72.4%
CCOC(=O)c1cc(-c2ccccc2)nc(N)n1	106%
CC1(CO)CCCC12OCCO2 (stereo not given)	110%
CCc1c(C)[nH]c(=O)c(C(N)=O)c1C#N	105%
CCOc1ccc2c(c1)CC[C@@H]1[C@@H]2CC[C@]2(C)[C@@H](O)[C@@H](O)C[C@@H]12	103%
COc1ccc(OC)c([N+](=O)[O-])c1C=O	109%
CCOC(=O)Nc1ccc2c(c1)C(=O)N(CC)c1ccccc1O2	42.1%
Cc1ccc(C)c2c1sc1nc3n[nH]c(N)c3c(=N)n12	109%
c1ccc(CC(NCCNC(Cc2ccccc2)c2ccccc2)c2ccccc2)cc1 (stereo not given)	43.1%
Cc1ccc2nc(-c3ccc(OCC(=O)N=Nc4c(O)[nH]c5ccccc45)cc3)[nH]c2c1	102%
COc1ccc2c(=O)cc(C(Cl)(Cl)Cl)oc2c1	-36.4% (active)
c1ccc(OCCC[P+](c2ccccc2)(c2ccccc2)c2ccccc2)cc1	18%
COc1cc(CSc2nc3ccc(C)cc3c(=O)n2Cc2ccccc2)cc(OC)c1OC	51.5%
C[N+]1=C(/C=C/c2ccc(I)cc2)C(C)(C)c2ccccc21	89.9%
COc1ccccc1S(=O)(=O)Nc1ccc2c(c1)CN(C)C(=O)N2	72.9%
CCC(O)c1ccc(Br)cc1NC(=O)c1cccc(Cl)c1 (stereo not given)	18.7%
CCCCn1c(=O)[nH]c(N)c(C(c2ccc(Cl)cc2)c2c(N)[nH]c(=O)n(CCCC)c2=O)c1=O	38.1%
COc1ccc(C(=O)/C=C/c2cc(-c3ccc4c(c3)OCO4)n[nH]2)cc1OC	45.4%
COc1ccc2oc(=O)cc(C(c3ccc[nH]3)c3ccc[nH]3)c2c1	18.7%
